Screens from PubChem.
APE1 inh: qHTS Assay for Inhibitors of the Human Apurinic/apyrimidinic Endonuclease 1 (APE1); recombinant APE1, TAMRA/BHQ-2 abasic DNA cleavage fluorescence; AID 2517, 2012; DNA repair nuclease/redox regulator APEX1 (Homo sapiens), P27695; hit rate 0.35% among 350,000; Potency, µM (top dose mostly 65.8 µM), for the others: at the highest dose activity change, negative = inhibition, usual class: inhibitors;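 note: plate controls were vehicle for no effect and reference inhibitor for full effect; nearly all actives have a fitted effect of over 55% in size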
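0.75 nM APE1 + cpd, 15 min RT; start w/ 50 nM TAMRA/BHQ-2 THF-abasic dsDNA; kinetic fluor 525/598 nm ×3 reads @60 s; Δ(read3−read1); normalized to DMSO and NSC13755 control wells.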
RECQ1 inh: qHTS Assay for Inhibitors of RecQ-Like Dna Helicase 1 (RECQ1). ATP-dependent DNA helicase Q1 (Homo sapiens), P46063. RECQ1 DNA unwinding, red fluorescence kinetic read. Potency, µM (titrated, usually from 57.3 µM), for inactives: at the highest dose activity, negative = inhibition, actives largely listed as inhibitors. hit rate 0.54% among 240,000. AID 2549, 2010;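 note: plate controls were vehicle for no effect and no enzyme for full effect; nearly all actives have a fitted effect of over 30% in size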
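50 nM RECQ1T1 preincubated 15 min with compound in Tris pH 8.0 buffer with MgCl2, DTT, Tween-20 and 2.5 ug/ml poly(dI-dC); started with 200 nM TAMRA/BHQ-2 forked duplex and 2 mM ATP. Unwinding read as fluorescence (525/598 nm), two reads 2 h apart.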
BLM helicase inh: qHTS Assay for Inhibitors of Bloom's syndrome helicase (BLM); recombinant BLM DNA unwinding, fluorescence dequenching; Potency, µM (top dose mostly 56.1 µM), inactives show at the top dose activity change, negative = inhibition, hits mostly inhibitors; hit rate 0.2% among 350,000;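 note: plate controls were vehicle for no effect and no enzyme for full effect; nearly all actives have a fitted effect of over 35% in size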
TDP1 block: qHTS Assay for Inhibitors of Tyrosyl-DNA Phosphodiesterase (TDP1) | recombinant TDP1, AlphaScreen DNA substrate cleavage | Potency, µM (top dose mostly 130 µM), for the others: top-dose activity change, negative = inhibition, hits mostly inhibitors | hit rate 0.28% among 350,000 | AID 485290, 2010; note: nearly all actives have a fitted effect of over 40% in size
Target sequence (Q9NUW8 whole entry, looked up): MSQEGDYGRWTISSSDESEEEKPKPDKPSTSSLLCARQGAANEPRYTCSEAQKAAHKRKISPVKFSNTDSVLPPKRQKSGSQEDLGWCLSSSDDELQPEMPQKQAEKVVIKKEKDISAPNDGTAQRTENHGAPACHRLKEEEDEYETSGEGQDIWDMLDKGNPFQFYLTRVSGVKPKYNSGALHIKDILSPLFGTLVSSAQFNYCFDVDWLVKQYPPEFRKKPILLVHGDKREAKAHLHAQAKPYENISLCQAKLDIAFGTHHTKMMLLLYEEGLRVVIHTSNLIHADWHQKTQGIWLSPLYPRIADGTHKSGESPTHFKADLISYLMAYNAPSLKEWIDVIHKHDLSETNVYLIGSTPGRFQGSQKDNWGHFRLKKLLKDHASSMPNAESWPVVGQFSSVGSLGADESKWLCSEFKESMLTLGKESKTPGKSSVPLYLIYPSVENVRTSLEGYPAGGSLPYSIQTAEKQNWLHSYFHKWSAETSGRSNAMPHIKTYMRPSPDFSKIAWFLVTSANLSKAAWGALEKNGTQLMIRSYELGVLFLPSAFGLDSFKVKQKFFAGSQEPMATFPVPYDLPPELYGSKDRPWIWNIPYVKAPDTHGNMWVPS
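Enzyme-compound mixtures sat 15 min at room temperature, followed by a 5 min reaction with 15 nM final substrate and 10 min with AlphaScreen beads. Recombinant human Tdp1 was used at 1 nM final.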
KDM4E inh: qHTS Assay for Inhibitors of Human Jumonji Domain Containing 2E (JMJD2E); Lysine-specific demethylase 4E (Homo sapiens), B2RXH2; JMJD2E catalytic domain, FDH-coupled NADH fluorescence (FDH is formaldehyde dehydrogenase); Potency, µM (titrated, usually from 57.1 µM), for the others: top-dose activity change, negative = inhibition, hits mostly inhibitors; hit rate 1.6% among 230,000; active = well fitted inhibition curve with a large enough effect, not every such curve was filed as active; inconclusive = small, poorly fitted or top-dose-only effect, or another doubt; inactive = no such curve, though single readings can be large or run the other way;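 note: 0% = wells with enzyme and -100% = buffer wells without enzyme; nearly all actives have a fitted effect of over 50% in size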
KAT2A inh: qHTS Assay for Inhibitors of GCN5L2 | Histone acetyltransferase KAT2A (Homo sapiens), Q92830 | Potency, µM (titrated, usually from 58.9 µM), without a hit: top-dose activity change, negative = inhibition, most hits filed as inhibitors | GCN5L2 HAT assay, ThioGlo1 CoA-SH fluorescence | AID 504327, 2011 | hit rate 0.21% among 390,000
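Free CoA generated was detected with ThioGlo1 (50uM) fluorescence at Ex340nm/Em540nm, read immediately and after 20 min at room temperature. Enzyme, 20 nM in HEPES pH 7.5 buffer, saw compounds 15 min before adding 75uM H3(1-25) peptide and 70uM acetyl-CoA.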
The depositor's hits bear a star; i = inactive; u = inconclusive; x = not tested or not shown; ! = not active in a repeat; [ ] = remark or other dose. This excerpt belongs to a sample that is enriched for hits. Unless noted, calls come from the whole dose curve; as a rule, active = well fitted curve in the direction sought with a large enough effect; inconclusive = small, poorly fitted or top-dose-only effect, or another doubt; inactive = no such curve, though single readings can be large; an effect the other way counts as inactive or inconclusive. Unless noted, % is set by controls: 0 for no effect and ±100 for the full control effect; potency is the fitted concentration of half-maximal effect.

SMILES | APE1 inh | RECQ1 inh | BLM helicase inh | TDP1 block | KDM4E inh | KAT2A inh
CCOc1cc(C=O)cc(N=Nc2cccc([N+](=O)[O-])c2)c1O | 4% | x | -7% | 8% | x | -5%
CC(=O)c1ccc(NC(=S)Nc2cccc3cnccc23)cc1 | 2% | i | 2% | 5% | 18µM* | -12%
COC1=C(Nc2ccccc2)C(=O)c2ccccc2C1=O | 7% | -2% | -11% | 0% | 4% | 0%
Cc1ccccc1NC(=S)N/N=C/c1ccc(O)cc1O | 4% | 6% | -5% | 7% | 14µM* | -4%
CCN(CC)c1ccc(N=Nc2ncn[nH]2)cc1 | -4% | -15% | -4% | 8% | 14µM* | -14%
OCc1cccc(-c2noc(-c3ccccc3F)n2)c1 | 57% | x | x | x | x | x
O=c1cnc2cncnc2n1Cc1ccc(F)cc1 | -10% | -5% | -7% | x | x | -5%
COc1cc([N+](=O)[O-])cc(/C=N/NC(=O)c2ccc(C)nc2)c1O | 0% | -1% | -20% | -7% | 14µM* | -13%
Cc1ccc(-c2c3c([nH]c(=S)c2C#N)CCCC3)o1 | u | u | u | 32µM* | 28µM* | -21%
CCN(CC)c1ccc(C=Nc2ccc(C)cc2C)c(O)c1 | -1% | i | -2% | 4% | 10% | -7%
CC(=O)c1sc(C(=O)O)c(-c2ccco2)c1-c1ccco1 | u | -2% | 27% | 50µM* | -2% | -5%
CCOC(=O)C1=C(C)N=c2s/c(=C\c3ccc(OCC(=O)O)cc3)c(=O)n2C1c1ccc(Cl)cc1 (stereo unspecified) | 11µM* | x | u | x | x | -24%
COc1cccc(NC(=O)Cn2c(=O)n(-c3cccc(OC)c3)c(=O)c3sc4ccccc4c32)c1 | x | x | -3% | -1% | x | -6%
O=S(=O)(c1ccccc1Br)N1CCN(c2nc(-c3cccs3)nc3ccccc23)CC1 | x | x | x | 0% | x | x
CC1(OC(=O)CCc2ccccc2)C(=O)C=C2C=C(c3ccc(C#N)cc3)N(C3CCCCC3)C=C2C1=O (stereo unspecified) | -4%[12.4 µM] | -2%[11.5 µM] | -5%[12.4 µM] | 6%[21 µM] | 28µM*! | -2%
Cc1cc(=O)c(C(=O)N[C@@H](C(=O)N[C@@H]2C(=O)N3C(C(=O)O)=C(CSc4nnnn4C)CS[C@H]23)c2ccc(O)cc2)c[nH]1 | x | x | 3% | x | x | 4%
Cc1ccc(N(CC(=O)NC2CCCCC2)C(=O)c2ccc(C)s2)cc1 | -6% | -1% | -2% | 0% | -2% | 4µM*
CCOc1cc(/C=C2/SC(=S)N(CC3CCCO3)C2=O)ccc1O (stereo unspecified) | -10% | 14µM* | -13% | 0% | u | 0%
O=C(Cc1cccs1)N[C@@H]1C(=O)N2C(C(=O)[O-])=C(C[n+]3ccccc3)CS[C@H]12 | 28µM* | x | x | x | x | x
CCOC(=O)C1=C(N)n2c(s/c(=C/c3ccccc3)c2=O)=C(C(=O)OCC)C1c1ccccc1 (stereo unspecified) | 0% | -5% | 2% | -2% | 4% | 3%
C=CCn1c(CNc2ccccc2)nnc1SCC(=O)N/N=C/c1ccccc1O | 8% | -6% | -2% | 9% | 14µM* | -7%
O=C1CSC(=Nc2ccc(Cl)cc2)N1 | -1% | x | -2% | 2% | x | -14%
Cc1c(C(=O)OCC[N+]2(C)CCCCC2)oc2ccccc12 | -2% | i | 8% | 6% | 25µM* | -8%
Cc1ccc(NS(=O)(=O)c2cccc(C(=O)O)c2)cc1C | x | x | x | 3% | x | x
COc1ccc(N=c2ssnc2Cl)cc1 | 0% | i | 3% | 8% | 20µM* | 13µM*
SMILES | APE1 inh | RECQ1 inh | BLM helicase inh | TDP1 block | KDM4E inh | KAT2A inh
COc1cccc(/C=N/NC(=O)c2cc3c(OC)cccc3[nH]2)c1OC | -7% | -12% | -10% | 2% | u | -7%
CCCCn1c(SCC(=O)NCc2ccccc2)nc2ccc(N3CCOCC3)cc2c1=O | 7% | -13% | -7% | 9% | u | -9%
COc1ccc(C2c3c(n(Cc4ccccc4)cnc3=N)Oc3ccc4ccccc4c32)cc1OC (stereo unspecified) | x | x | x | 5% | x | x
Clc1ccc(N=c2ssnc2Cl)cc1 | 2% | i | 3% | 14%[56.1 µM] | 10µM* | 14µM*
CCOC(=O)c1ccc(S(=O)(=O)N2CCN(C)CC2)cc1 | 15% | -9% | -1% | -2% | -7% | 3.5µM*
CCOC(=O)c1ccccc1NC(=O)COC(=O)CC1CCCCC1 | 5% | x | -9% | 50µM* | x | -2%
O=S(=O)(Nc1c(S(=O)(=O)c2ccccc2)c2nc3ccccc3nc2n1C1CCCCC1)c1ccccc1 | 15% | -10% | 10µM* | -1% | u | -17%
Cc1ccc2c(c1)C1(C=CC(=O)C=C1)CC(=O)N2C | -2% | i | 0% | 7% | x | x
O=C1c2ccccc2C(=O)C1c1ccc(Br)cc1 | 4% | x | -2% | 15% | x | -11%
CC(=O)Sc1nc(-c2ccccc2)[nH]c1S(=O)(=O)c1ccc(C)cc1 | -1% | 6% | -1% | 7% | 10µM* | -16%
O=C1CCc2cc(S(=O)(=O)Nc3ccc(Cl)cc3)ccc2N1 | x | x | x | 1% | x | x
N#Cc1nc(Nc2ccc3ccccc3c2)nc(NC2CCCC2)n1 | x | x | x | 0% | x | x
Cc1sc(-n2c(C)cc(/C=C3\SC(=S)NC3=O)c2C)c(C#N)c1C | -7% | 28µM* | -29% | 6% | 3% | u
CCCCC/C=C\C/C=C\CCCCCCCC(=O)O | 10% | -3% | -12% | 4% | 2% | u
O=C(COC(=O)c1ccccc1O)NCCCc1ccccc1 | u | -9% | -2% | 5% | -9% | -6%
O=P(c1ccccc1)(c1ccccc1)c1nc(-c2ccc(Cl)cc2)oc1N1CCOCC1 | 19% | 19% | -20% | 12% | 3.2µM* | -8%
C[C@H](NC(=O)CNC(=O)[C@@H](NC(=O)[C@H](Cc1ccccc1)NC(=O)CNC(=O)CNC(=O)[C@@H](N)Cc1ccccc1)[C@@H](C)O)C(=O)N[C@@H](CCCN=C(N)N)C(=O)N[C@@H](CCCCN)C(=O)N[C@@H](CO)C(=O)N[C@@H](C)C(=O)N[C@@H](CCCN=C(N)N)C(=O)N[C@@H](CCCCN)C(N)=O | -1% | 10% | 24% | 8% | x | -8%
O=C1NN(c2ccccc2)C(=O)/C1=C/c1ccc(Sc2cccc3ccccc23)o1 | -2% | 20µM* | u | 8% | -4% | 0%
O=C(CN1CCOCC1)N/N=C/c1ccc(-c2ccc(C(=O)O)cc2)o1 | u | 9% | 2% | 32µM* | u | -22%
